High-throughput results from PubChem.
CHT block: human CHT choline transport inhibition. CHT-expressing cells, membrane potential dye, choline response; active compounds read low. B-score at 10 µM. 310,000 compounds, 0.86% hits;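 active = B-score over 3 SD under the library average, and starting fluorescence ratio not unusually high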;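 note: choline stimulus applied at its EC90 after an EC20 pre-addition; B-score computed on integrated fluorescence ratio after choline addition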
Target sequence (Q9GZV3 whole entry, looked up): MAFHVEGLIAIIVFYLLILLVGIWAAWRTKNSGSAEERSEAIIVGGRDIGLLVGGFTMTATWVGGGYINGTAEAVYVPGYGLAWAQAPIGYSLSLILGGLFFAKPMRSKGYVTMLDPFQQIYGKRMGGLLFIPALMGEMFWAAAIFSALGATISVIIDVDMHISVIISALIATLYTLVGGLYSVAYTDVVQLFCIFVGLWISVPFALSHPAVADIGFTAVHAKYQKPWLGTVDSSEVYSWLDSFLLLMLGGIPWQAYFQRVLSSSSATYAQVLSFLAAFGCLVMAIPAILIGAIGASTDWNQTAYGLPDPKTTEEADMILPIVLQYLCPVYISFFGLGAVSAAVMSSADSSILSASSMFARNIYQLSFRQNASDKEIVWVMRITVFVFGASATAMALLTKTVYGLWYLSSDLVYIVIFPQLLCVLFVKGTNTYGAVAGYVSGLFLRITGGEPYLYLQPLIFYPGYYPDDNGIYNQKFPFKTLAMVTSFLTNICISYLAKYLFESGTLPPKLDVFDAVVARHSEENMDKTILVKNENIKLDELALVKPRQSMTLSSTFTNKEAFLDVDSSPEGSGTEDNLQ
ANO1 activ: activates or potentiates the mouse TMEM16A chloride channel | Q8BHY3 | HEK293 TMEM16A/YFP-H148Q/I152L, iodide quench fluorescence; active compounds read low | B-score at 10 µM | 340,000 compounds, 0.3% hits | AID 623877;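 active = fluorescence-ratio B-score plate-corrected deviation score at least 3 library SD below zero, with starting fluorescence score within 5 deviations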;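 note: channel opened by trigger with iodide after compound preincubation; score built on the fluorescence ratio of max minus min over baseline; more negative score means more quench and so TMEM16A activation or potentiation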
IDE act: activators of human insulin-degrading enzyme in cells. 340,000 compounds, 0.073% hits. P14735. activation, % at 5.96 µM. HEK cells, FAbeta-B cleavage, fluorescence polarization; 0% vehicle, 100% cell-free pure enzyme wells;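 active = activation above the mean of all tested compounds plus 3 SD, set per screening campaign, cut at about 17% in these data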
ANO1 block: mouse TMEM16A channel inhibition, primary screen | normalized B-score (activity score, 25-100; higher = stronger inhibition) at 10 µM | 310,000 compounds, 1.2% hits | HEK293 TMEM16A/YFP iodide influx fluorescence, ionomycin | Q8BHY3;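 active = ratio plate-corrected score three or more library SD toward inhibition, starting fluorescence score within five deviations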;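 note: score derived from kinetic fluorescence span divided by baseline fluorescence per well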
CHT PAM: allosterically activates the human high affinity choline transporter; B-score at 10 µM; 310,000 compounds, 0.49% hits; CHT-expressing cells, membrane potential dye, choline EC20; active compounds read high; LV-AA mutant CHT in HEK293 cells;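 active = initial fluorescence not abnormally high and integrated response B-score, plate-corrected, over 3 SD above library mean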
IDE inh: inhibitors of human insulin-degrading enzyme in cells | P14735 | HEK cells, FAbetaB cleavage, fluorescence polarization | inhibition, % at 5.59 µM | 320,000 compounds, 0.41% hits;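 active = percent inhibition above the average of all tested compounds plus 3 SD, set per screening campaign, cut at about 16% in these data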;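 note: IDE supplied by intact live HEK cells; FP after avidin binding of uncleaved biotin substrate so inhibition keeps polarization high; 0% = DMSO wells and 100% = 60 µM reference IDE inhibitor Ii1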
CHT activ conf: confirmation of human choline transporter (CHT) activators; shares compounds with CHT PAM; CHT-expressing cells, membrane potential dye fluorescence (FDSS); % of choline EC20–EC90 response window; HEK293 expressing CHT LV-AA mutant; choline added at its EC20; activation, % at 10 µM; 2,500 compounds, 91% hits; AID 504833;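 active = primary screen active, with duplicate mean activation above negative control mean plus 3 SD, cut at about 11% in these data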
HEK293 MP dye: activity in parental HEK293 cells lacking CHT | membrane potential dye fluorescence (FDSS); measured after EC20 choline addition | 2,500 compounds, 62% hits | ratio readout change at 10 µM, hits read low | shares compounds with CHT PAM | AID 623908;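 active = duplicate-averaged ratio beyond 3 SD from buffer wells, up or down, though filed actives are nearly all decreases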
* marks the source's active call; other numbers are inactive results. This is a sample that favours compounds with a hit; in the whole collection about 2.7% have one here.

What do the screens show for `COCCCNC(=O)/C(C#N)=C/c1c(N2CCN(C)CC2)nc2c(C)cccn2c1=O`?
CHT block: inactive; ANO1 activ: inactive; IDE act: 2; ANO1 block: inactive; CHT PAM: 6.9*; IDE inh: 6; CHT activ conf: 52*; HEK293 MP dye: -56*

Results for CCN(c1ccccc1)S(=O)(=O)c1ccc(C(=O)N(CCCN(C)C)c2nc3cc4c(cc3s2)OCO4)cc1 ?
CHT block: inactive; ANO1 activ: inactive; IDE act: 6; ANO1 block: inactive; CHT PAM: inactive; IDE inh: -2; CHT activ conf: 43*; HEK293 MP dye: -37*

How did COc1ccc(S(=O)(=O)N2CCCC(C(=O)NCc3cccnc3)C2)cc1OC (centres undefined) do in these assays?
CHT block: inactive; ANO1 activ: inactive; IDE act: 8; ANO1 block: inactive; CHT PAM: inactive; IDE inh: 3

What do the screens show for `Cc1nn2c(NCCCN(C)C)c3c(nc2c1-c1ccccc1)CCC3`?
CHT block: inactive; ANO1 activ: inactive; IDE act: 0; ANO1 block: inactive; CHT PAM: 8.2*; IDE inh: -1; CHT activ conf: 45*; HEK293 MP dye: -57*

How did O=C(CN1C(=O)C2CCCCC2C1=O)Nc1cc(C(F)(F)F)ccc1N1CCCC1 (centres undefined) do in these assays?
CHT block: inactive; ANO1 activ: inactive; IDE act: -3; ANO1 block: inactive; CHT PAM: inactive; IDE inh: 1

How did CN(C)S(=O)(=O)c1ccc(C(=O)Nc2ccc(S(=O)(=O)NC3=NCCCCC3)cc2)cc1 do in these assays?
CHT block: inactive; ANO1 activ: inactive; IDE act: 0; ANO1 block: inactive; CHT PAM: inactive; IDE inh: 5

What do the screens show for `CN(CC(=O)Nc1cc(Cl)ccc1C#N)C1CCS(=O)(=O)C1` (centres undefined)?
ANO1 activ: inactive; IDE act: 2; IDE inh: -2

How did COc1ccc(-c2nc3cnccn3c2Nc2ccc3c(c2)OCO3)cc1 do in these assays?
CHT block: inactive; ANO1 activ: inactive; IDE act: 0; ANO1 block: inactive; CHT PAM: 6.4*; IDE inh: 2; CHT activ conf: 48*; HEK293 MP dye: -29*

How did Cc1cn2nc(N)c3ccccc3c2n1 do in these assays?
CHT block: inactive; ANO1 activ: inactive; IDE act: -2; ANO1 block: inactive; CHT PAM: inactive; IDE inh: -1; CHT activ conf: 62*; HEK293 MP dye: -57*

What do the screens show for `NS(=O)(=O)c1cccc(NC(=O)CSc2nc3ccccc3c(=O)n2Cc2ccco2)c1`?
ANO1 activ: inactive; IDE act: 1; IDE inh: 2

How did O=C(CCCc1ccncc1)c1ccccc1 do in these assays?
ANO1 activ: inactive; IDE act: -2

Results for CCCn1c(=N)c(C#N)cc2c(=O)n3ccccc3nc21 ?
CHT block: inactive; ANO1 activ: inactive; IDE act: 3; ANO1 block: inactive; CHT PAM: 7*; IDE inh: -5; CHT activ conf: 48*; HEK293 MP dye: -64*

What do the screens show for `CCC(=O)NCCc1nc2cc(NC(=O)c3cccc([N+](=O)[O-])c3)ccc2n1C`?
CHT block: inactive; ANO1 activ: inactive; IDE act: 1; ANO1 block: inactive; CHT PAM: inactive; CHT activ conf: 32*; HEK293 MP dye: -26*

Results for O=C(CSc1nc2ccccc2c(=O)n1-c1ccc(Cl)cc1)N/N=C/C=C/c1ccccc1[N+](=O)[O-] ?
CHT block: inactive; ANO1 activ: inactive; IDE act: -2; ANO1 block: inactive; CHT PAM: 7.7*; IDE inh: 7; CHT activ conf: 13*; HEK293 MP dye: inactive

What do the screens show for `O=c1[nH]c2ccc(S(=O)(=O)N3CCN(C4CCCCC4)CC3)cc2[nH]c1=O`?
CHT block: inactive; ANO1 activ: inactive; IDE act: 6; ANO1 block: inactive; CHT PAM: inactive; IDE inh: 4; CHT activ conf: 46*; HEK293 MP dye: -42*

Results for CN(Cc1cccc(F)c1)C(=O)C(c1ccccc1)c1ccccc1 ?
CHT block: inactive; ANO1 activ: inactive; IDE act: 0; ANO1 block: inactive; CHT PAM: 6.5*; CHT activ conf: 6; HEK293 MP dye: inactive

How did CC(C)CN1CCN(Cc2cc(F)ccc2-n2cccn2)CC1CCO (centres undefined) do in these assays?
CHT block: inactive; ANO1 activ: inactive; IDE act: 5; ANO1 block: inactive; CHT PAM: inactive; IDE inh: -3; CHT activ conf: 9; HEK293 MP dye: inactive

Results for CCN(CC)/C(=N\S(=O)(=O)c1ccccc1C)c1ccccc1 ?
CHT block: inactive; ANO1 activ: inactive; IDE act: 3; ANO1 block: inactive; CHT PAM: inactive; IDE inh: 4

What do the screens show for `CCOC(=O)C1=C(C)Nc2ccccc2N=C1NC(=O)C1CCN(C(=O)c2ccccc2C)CC1`?
ANO1 activ: inactive; IDE act: -2; IDE inh: 0

Results for O=C(O)CC12CC3CC(C1)CC(n1ncc(N4CCC5(CC4)OCCO5)c(Cl)c1=O)(C3)C2 ?
CHT block: inactive; ANO1 activ: inactive; IDE act: -4; ANO1 block: inactive; CHT PAM: inactive; IDE inh: 4

Results for Cc1cnc(C(=O)NCC(=O)Nc2ccccc2Br)cn1 ?
ANO1 activ: inactive; IDE act: -1

How did COc1ccc(-c2cn(-c3ccc(SC(F)F)cc3)c3[n+]2CCC3)cc1OC do in these assays?
CHT block: inactive; ANO1 activ: inactive; IDE act: -3; ANO1 block: inactive; CHT PAM: 6.3*; IDE inh: 6; CHT activ conf: 32*; HEK293 MP dye: -39*
